Hits are enriched below; roughly 12% of the tested compounds scored in any of these assays.
PLK1 PBD block – PLK1 (human) polo-box domain binding inhibition | P53350 | Plk1 PBD binding of FITC phosphopeptide, fluorescence polarization | Potency, µM, inactives show max response, negative = inhibition, hits mostly inhibitors | hit rate 2.8% among 360,000; also: series mostly up to about 57 µM; % is scaled to controls: 0 for no effect and ±100 for the full control effect; nearly all actives have a fitted effect of over 65% in size
JMJD2A Tudor – JMJD2A Tudor domain (human) inhibition; O75164; AlphaScreen JMJD2A-Tudor / H3K4me3 peptide binding; Potency, µM (doses to about 114 µM), for inactives: at the top dose activity change, negative = inhibition, usual class: inhibitors; hit rate 4.4% among 390,000; AID 504339; also: % is scaled to controls: 0 for no effect and ±100 for the full control effect; nearly all actives have a fitted effect of over 50% in size
BAZ2B block – BAZ2B (human) inhibition. AlphaScreen BAZ2B-H3K14Ac peptide displacement. hit rate 4.4% among 360,000. Potency, µM (titrated, usually from 114 µM), without a hit: top-dose activity change, negative = inhibition, most hits filed as inhibitors; also: % is scaled to controls: 0 for no effect and ±100 for the full control effect; nearly all actives have a fitted effect of over 60% in size
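AlphaScreen luminescence quantifies BAZ2B engagement of H3K14Ac peptide; the protein and biotinylated peptide are both at 50 nM final, buffer PBS pH 7.4 with 0.01% Tween-20, all steps at room temperature.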
HP1b chromo inh – blocks HP1-beta chromodomain binding to methylated histone tails. hit rate 0.56% among 390,000. Potency, µM (series often up to 114 µM), without a hit: top-dose activity change, negative = inhibition, usual class: inhibitors. AlphaScreen HP1-beta / biotin-H3K9me3 peptide binding; also: nearly all actives have a fitted effect of over 70% in size
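Compound inhibition of the preformed complex between 50 nM HP1-beta and 50 nM biotinylated H3K9me3 peptide was read by AlphaScreen. Buffer was PBS pH 7.4 with 0.01% Tween-20. Incubations ran 30 min at room temperature, with 10 ug/mL donor/acceptor beads.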
Sfp PPTase inh – inhibitors of Bacillus subtilis Sfp phosphopantetheinyl transferase. Biochemical Sfp PPTase activity, qHTS. AID 1490. Potency, µM, for the others: largest response in the series, negative = inhibition, hits mostly inhibitors. hit rate 3.5% among 310,000. Q9F4F7;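 also: the enzyme is Sfp with the accession as filed and its product quenches rhodamine fluorescence; 0% = enzyme reaction without inhibitor and -100% = no enzyme wells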
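Fluorescence-quenching assay with 15 nM Sfp, 5 uM rhodamine-CoA and 12.5 uM BHQ-2-labelled ybbR peptide in pH 7.6 Hepes/MgCl2 buffer. Enzyme was pre-incubated with compound for 15 min at room temperature. Rate was taken from the 30-min fluorescence change (525/598 nm).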
G9a inh – blocks human histone lysine methyltransferase G9a; G9a H3K9 monomethylation, AlphaScreen, 2 h; Potency, µM (series often up to 102 µM), for the others: at the highest dose activity, negative = inhibition, most hits filed as inhibitors; hit rate 8.8% among 350,000; also: % is scaled to controls: 0 for no effect and ±100 for the full control effect; nearly all actives have a fitted effect of over 75% in size
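Readings reflect AlphaScreen signal from monomethyl-H3K9 antibody detection. HMT at 20 nM; substrate b-H3K9 500 nM; cofactor SAM 20 uM; 2 h RT reaction; compounds tested as titrations in qHTS with 15 min preincubation.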
* marks the source's active call; other numbers are inactive results; ? = inconclusive; · = no result given; ! = not confirmed by another sample; [ ] = dose if it differs, or a comment. Calls follow the shape of the dose curve; as a rule, active = well fitted curve in the direction sought with a large enough effect; inconclusive = small, poorly fitted or top-dose-only effect, or another doubt; inactive = no such curve, though single readings can be large; an effect the other way counts as inactive or inconclusive. Potency is read from the fitted curve at half-maximal effect.

SMILES	PLK1 PBD block	JMJD2A Tudor	BAZ2B block	HP1b chromo inh	Sfp PPTase inh	G9a inh
COc1ccc(-c2noc(-c3ccc4c(c3)OCO4)n2)cc1	-0.7%	-13.6%	6.3%	22.6%	15.4%	22.8%[59 µM]
O=C(Nc1c(F)cc(F)cc1Br)c1ccco1	1.0%	-8.2%	-7.6%	18.2%	50.1µM*	?
COC(=O)C(O)(CC(=O)Nc1cc(OC)c(OC)c(OC)c1)C(F)(F)F (stereo unspecified)	-8.0%	-0.4%	-0.9%	14.9%	-0.9%	-15.2%[59 µM]
Cn1c(Cc2ccccc2)nnc1SCCC(=O)Nc1ccccc1	-7.2%	-7.5%	13.5%	6.9%	-8.5%	7.94µM*
CC(C)CC1Nc2ncnc(N3CCN(c4ccccn4)CC3)c2N(Cc2ccc(Br)cc2)C1=O (stereo unspecified)	1.0%	-35.2%	-35.0%	35.2%	·	?
O=C(Nc1cccc(-c2nc3cccnc3s2)c1)c1cccc(Br)c1	·	-28.5%	-17.6%	7.0%	·	17.8µM*
O=C1c2cccnc2C(=O)N1Cc1ccc(S(=O)(=O)NCc2ccco2)s1	-9.8%	-34.6%	79.4µM*	32.8%	6.3%	3.4%
O=C(CSc1ccncc1)Nc1ccc(S(=O)(=O)Nc2nccs2)cc1	-24.1%	-29.3%	?	2.1%[57 µM]	-3.3%	·
CC1(C(=O)NS(=O)(=O)c2cccs2)CCN1C(=O)C1CCCCC1 (stereo unspecified)	-5.8%	·	·	·	·	·
CC(C)C(=O)NC(c1ccccc1)c1cc([N+](=O)[O-])c2cccnc2c1O (stereo unspecified)	-11.9%	?	5.62µM*	-9.1%	-17.4%	?
CCn1nc(NS(=O)(=O)c2ccc([N+](=O)[O-])cc2)c2cc3cccc(C)c3nc21	-25.7%	?	?	-23.0%	4.6%	17.8µM*
CCc1ccc(OCC(=O)N(Cc2ccco2)Cc2ccco2)cc1	·	-32.1%	1.2%	8.6%	·	-7.9%[59 µM]
CC(C)c1nn2c(=O)cc(COC(=O)c3ccc(NC(=O)c4cccs4)cc3)nc2s1	·	3.3%	-0.8%	38.3%	·	2.2%[12.7 µM]
Cc1cc2nnc(SC3CCOC3=O)n2c2ccccc12 (stereo unspecified)	-5.1%	10µM*	6.5%	14.7%	13.4%	10µM*
O=S(=O)(c1ccccc1F)N1CCN(Cc2cc3c(cc2O)OCO3)CC1	?	?	?	38.9%	·	?
CCN(CC(=O)Nc1ccc(Br)cc1)CC(=O)Nc1cc(C)on1	-1.4%	-4.8%	14.4%	20.8%	·	79.4µM*
C[C@]12CCC(=O)C=C1CC[C@@H]1[C@@H]2[C@@H](O)C[C@@]2(C)[C@H]1CC[C@]2(O)C(=O)COP(=O)(O)O	·	·	·	·	19.3%	1.1%[12.7 µM]
COc1ccc2nc(N3C(=O)C(O)=C(C(=O)c4ccco4)C3c3ccccc3OC)sc2c1 (stereo unspecified)	?	-2.3%	?	29.7%	16.8%	35.5µM*
COC(=O)C1=C(C)N(Cc2ccc(C)cc2)C(=O)/C1=C\c1cc(OC)c(OC)c(OC)c1	-5.0%	11.2µM*	39.8µM*	-21.5%	-16.1%	25.1µM*
CC(C)c1ccc(O)c(C(=O)c2cnn(-c3ccccc3)c2)c1	2.0%	12.3%	·	10.3%	·	·
O=c1[nH]c(NNC(=S)NCc2ccccc2)nc2c1C1(CCCCC1)Cc1ccccc1-2	?	?	?	?	-14.0%	20µM*
S=C(c1ccccc1)N1CCN(C(=S)c2ccccc2)CC1	-8.7%	1.4%	-29.0%	39.4%	1.3%	?
Cc1cc(C)n(/N=C/c2cc([N+](=O)[O-])ccc2O)c(=O)c1	-1.4%	?	50.1µM*	17.2%	7.9%	?
CCCC/C(O)=C1\C(=O)CC(C)(C)CC1=NCCCCCC(=O)O	-5.0%	-4.8%	·	8.9%	4.9%	8.1%
COc1cccc(C(=O)Nc2ccc(NC(C)=O)cc2)c1	2.4%	-17.9%	4.3%	16.0%	15.0%	19.6%[12.7 µM]
SMILES	PLK1 PBD block	JMJD2A Tudor	BAZ2B block	HP1b chromo inh	Sfp PPTase inh	G9a inh
COCc1nnc(NC(=O)CCc2ccc(OC)cc2)s1	2.4%	6.1%	-10.2%	49.8%	5.9%	·
COc1ccccc1C(=O)Nc1cccc(OCc2cc(=O)n3ccccc3n2)c1	·	-11.0%	6.7%	21.1%[57 µM]	·	5.0%[59 µM]
CC(C)[C@H](NC(=O)NCCC1=CCCCC1)C(=O)O	-10.4%	2.2%[11.4 µM]	-9.4%	50.3%	17.7%	19.4%
CCCNC(=O)C[C@@H]1C[C@@H]2c3cc(NS(=O)(=O)c4ccc(OC)cc4)ccc3O[C@@H]2[C@@H](CO)O1	-20.5%	·	·	·	·	·
CCNC(=O)C1CCCN1S(=O)(=O)c1ccc(OC)cc1 (stereo unspecified)	-6.7%	-6.1%	8.1%	7.2%	13.5%	8.91µM*
CC(=O)Nc1ccc(Cl)cc1C(=O)c1ccc[nH]1	-1.9%	·	·	·	·	·
Cc1ccc(S(=O)(=O)N(C)C)cc1NC(=S)NNC(=O)C(N)=O	-3.3%	-24.1%[11.4 µM]	-24.6%	37.0%	22.1%	44.7µM*
CCC1(CC)NC(=O)N(CC(=O)OCC(=O)c2ccccc2OC)C1=O	1.4%	3.7%	0.7%	25.5%	·	8.5%[12.7 µM]
CCc1cc2c(nc1CC)CCN(CC/C(C)=N/OC[C@H]1O[C@H](c3ccccc3)C=C[C@@H]1Oc1ccc(OC)cc1)C2	·	·	?	·	-4.8%	44.7µM*
COC(=O)c1cc(S(=O)(=O)NCc2cc(OC)c(OC)c(OC)c2)cn1C	-1.4%	0.0%	-6.9%[57.1 µM]	42.8%	8.9%	-11.6%
CCNC(=S)Nc1ccc(C)c(S(=O)(=O)Nc2ccccc2OC)c1	-14.4%	-6.6%	-20.3%	23.3%	2.9%	·
Cc1ccc(C2(C)NC(=O)N(CC(=O)Nc3ccccc3N3CCCC3)C2=O)cc1 (stereo unspecified)	-5.0%	?	50.1µM*	-21.3%	·	39.8µM*
COc1ccc(CNS(=O)(=O)c2csc(C(N)=O)c2)cc1OC	-10.0%	31.6µM*!	-8.1%	25.9%	14.9%	6.2%[59 µM]
Cc1ccc2nc(-c3c[nH]c4ccccc34)c(Nc3ccc(F)cc3)n2c1	·	?	-34.4%	-8.4%	·	?
Brc1ccccc1-c1nnc2sc(-c3ccc4c(c3)OCCO4)nn12	-3.8%	-18.3%	0.9%	14.7%	-8.5%	5.6%[12.7 µM]
COc1ccc(C(=O)Nc2ccc(-c3nnn(CC(=O)N4CCN(C(=O)c5ccco5)CC4)n3)cc2)cc1	-4.6%	-20.7%	79.4µM*	16.5%	20.4%	50.1µM*
O=C1CCCC=C1[C@@H](O)CCOC(c1ccccc1)(c1ccccc1)c1ccccc1	·	·	·	·	12.0%	·
O=C(CCN1C(=O)/C(=C/c2ccc(F)cc2)SC1=S)N[C@@H](CO)Cc1ccccc1	-4.6%	7.8%	-23.5%	34.9%	4.3%	6.9%

Bioassay records from PubChem BioAssay.
